Measurements taken from PubChem BioAssay AID1159580 (chemical genetic matrix, 2015).
Where “and” joins values, the source holds several entries; their conditions need not be identical. Equal values may be shown once. Screen size: about 5,500 compounds; about 2,000 (36%) were called active. Roughly 18% stayed inconclusive and do not appear here. Rule as the data show it: active = normalized growth mostly below about 0.91 (no sharp cut-off); inconclusive = no clear call, values can overlap the other calls; inactive = mostly above about 0.92. This is one part of the list.

Test: chemical genetic growth profiling, strain panel (AID 1159580);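 also: tested at 20 µM; growth read once vehicle control cultures reached saturation at 30 °C; 1 = growth at the plate median or of vehicle wells; lower values mean less growth of the strain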
Conditions: growth OD

Measured: normalized growth

CC(=O)O[C@@H]1CC2C(C)(C)C(=O)C=C[C@]2(C)C2CC[C@]3(C)C(=CC(=O)O[C@H]3c3ccoc3)[C@@]21C (stereo partly drawn)
inactive: S. cerevisiae deletion strains, locus YAL013W, strain DEP1, stronger effect = lower value 0.996 | S. cerevisiae deletion strains, locus YAL021C, strain ccr4, stronger effect = lower value 1.01 | S. cerevisiae deletion strains, locus YAL026C, strain drs2, stronger effect = lower value 1.01 | S. cerevisiae deletion strains, locus YAL030W, strain snc1, stronger effect = lower value 1 | S. cerevisiae deletion strains, locus YBL061C, strain skt5, stronger effect = lower value 1.03 | S. cerevisiae deletion strains, locus YBR009C, strain hhf1, stronger effect = lower value 1.01 | S. cerevisiae deletion strains, locus YBR021W, strain FUR4, stronger effect = lower value 0.988 | S. cerevisiae deletion strains, locus YBR023C, strain chs3, stronger effect = lower value 1 | S. cerevisiae deletion strains, locus YBR171W, strain sec66, stronger effect = lower value 1.01 | S. cerevisiae deletion strains, locus YBR229C, strain ROT2, stronger effect = lower value 0.941 | S. cerevisiae deletion strains, locus YBR231C, strain swc5, stronger effect = lower value 0.998 | S. cerevisiae deletion strains, locus YBR279W, strain paf1, stronger effect = lower value 1.01 | S. cerevisiae deletion strains, locus YCL011C, strain gbp2, stronger effect = lower value 0.993 | S. cerevisiae deletion strains, locus YCL016C, strain dcc1, stronger effect = lower value 1.01 | S. cerevisiae deletion strains, locus YCL029C, strain bik1, stronger effect = lower value 0.977 | S. cerevisiae deletion strains, locus YCL069W, strain vba3, stronger effect = lower value 1 | S. cerevisiae deletion strains, locus YCR088W, strain abp1, stronger effect = lower value 1.01 | S. cerevisiae deletion strains, locus YDL005C, strain med2, stronger effect = lower value 0.995 | S. cerevisiae deletion strains, locus YDL035C, strain GPR1, stronger effect = lower value 0.964 | S. cerevisiae deletion strains, locus YDL040C, strain nat1, stronger effect = lower value 1 | S. cerevisiae deletion strains, locus YDL074C, strain BRE1, stronger effect = lower value 0.979 | S. cerevisiae deletion strains, locus YDL101C, strain DUN1, stronger effect = lower value 1 | S. cerevisiae deletion strains, locus YDL185W, strain tfp1, stronger effect = lower value 0.959 | S. cerevisiae deletion strains, locus YDL192W, strain arf1, stronger effect = lower value 0.978 | S. cerevisiae deletion strains, locus YDR001C, strain nth1, stronger effect = lower value 1.01 | S. cerevisiae deletion strains, locus YDR069C, strain doa4, stronger effect = lower value 1.02 | S. cerevisiae deletion strains, locus YDR101C, strain arx1, stronger effect = lower value 0.956 | S. cerevisiae deletion strains, locus YDR137W, strain rgp1, stronger effect = lower value 1.05 | S. cerevisiae deletion strains, locus YDR159W, strain sac3, stronger effect = lower value 1.01 | S. cerevisiae deletion strains, locus YDR162C, strain NBP2, stronger effect = lower value 0.988 | S. cerevisiae deletion strains, locus YDR195W, strain ref2 0.968 | S. cerevisiae deletion strains, locus YDR297W, strain sur2, stronger effect = lower value 0.992 | S. cerevisiae deletion strains, locus YDR318W, strain mcm21, stronger effect = lower value 0.983 | S. cerevisiae deletion strains, locus YDR334W, strain swr1, stronger effect = lower value 1.01 | S. cerevisiae deletion strains, locus YDR335W, strain msn5, stronger effect = lower value 1.01 | S. cerevisiae deletion strains, locus YDR388W, stronger effect = lower value 0.983 | S. cerevisiae deletion strains, locus YDR392W, strain spt3, stronger effect = lower value 1.01 | S. cerevisiae deletion strains, locus YDR502C, strain sam2, stronger effect = lower value 1.02 | S. cerevisiae deletion strains, locus YEL003W, strain gim4, stronger effect = lower value 1.01 | S. cerevisiae deletion strains, locus YEL037C, strain rad23, stronger effect = lower value 1 | S. cerevisiae deletion strains, locus YEL061C, strain CIN8 (second series), stronger effect = lower value 1.01 | S. cerevisiae deletion strains, locus YER015W, strain faa2, stronger effect = lower value 1.01 | S. cerevisiae deletion strains, locus YER016W, strain bim1, stronger effect = lower value 1.01 | S. cerevisiae deletion strains, locus YER110C, stronger effect = lower value 0.966 | S. cerevisiae deletion strains, locus YER111C, strain swi4, stronger effect = lower value 1.01 | S. cerevisiae deletion strains, locus YER155C, strain BEM2 (second series), stronger effect = lower value 1 | S. cerevisiae deletion strains, locus YER155C, strain BEM2, stronger effect = lower value 0.989 | S. cerevisiae deletion strains, locus YER167W, strain BCK2, stronger effect = lower value 0.975 | S. cerevisiae deletion strains, locus YFR010W, strain ubp6, stronger effect = lower value 1.01 | S. cerevisiae deletion strains, locus YGL078C, strain dbp3, stronger effect = lower value 1.02 | S. cerevisiae deletion strains, locus YGL086W, strain mad1, stronger effect = lower value 0.992 | S. cerevisiae deletion strains, locus YGL167C, strain pmr1, stronger effect = lower value 1 | S. cerevisiae deletion strains, locus YGL173C, strain kem1, stronger effect = lower value 1 | S. cerevisiae deletion strains, locus YGL227W, strain vid30, stronger effect = lower value 1.01 | S. cerevisiae deletion strains, locus YGL240W, strain doc1, stronger effect = lower value 1 | S. cerevisiae deletion strains, locus YGL248W, strain PDE1, stronger effect = lower value 1.01 | S. cerevisiae deletion strains, locus YGL253W, strain hxk2, stronger effect = lower value 0.998 | S. cerevisiae deletion strains, locus YGR135W, strain pre9, stronger effect = lower value 1.1 | S. cerevisiae deletion strains, locus YGR252W, strain gcn5, stronger effect = lower value 1.04 | S. cerevisiae deletion strains, locus YHR013C, strain ard1, stronger effect = lower value 0.988 | S. cerevisiae deletion strains, locus YHR027C, strain rpn1, stronger effect = lower value 0.993 | S. cerevisiae deletion strains, locus YHR030C, strain SLT2, stronger effect = lower value 1.02 | S. cerevisiae deletion strains, locus YHR079C, strain IRE1 (second series), stronger effect = lower value 0.982 | S. cerevisiae deletion strains, locus YHR079C, strain IRE1, stronger effect = lower value 0.997 | S. cerevisiae deletion strains, locus YHR094C, strain hxt1, stronger effect = lower value 0.969 | S. cerevisiae deletion strains, locus YHR129C, strain ARP1, stronger effect = lower value 0.993 | S. cerevisiae deletion strains, locus YHR142W, strain chs7, stronger effect = lower value 1.04 | S. cerevisiae deletion strains, locus YHR200W, strain rpn10, stronger effect = lower value 0.994 | S. cerevisiae deletion strains, locus YIL066C, strain RNR3, stronger effect = lower value 0.956 | S. cerevisiae deletion strains, locus YIL073C, strain SPO22, stronger effect = lower value 0.989 | S. cerevisiae deletion strains, locus YIL125W, strain kgd1, stronger effect = lower value 0.981 | S. cerevisiae deletion strains, locus YIR030C, strain dcg1, stronger effect = lower value 0.987 | S. cerevisiae deletion strains, locus YJL092W, strain hpr5, stronger effect = lower value 1 | S. cerevisiae deletion strains, locus YJL095W, strain BCK1 (second series), stronger effect = lower value 0.999 | S. cerevisiae deletion strains, locus YJL095W, strain BCK1, stronger effect = lower value 1.06 and 1.03 | S. cerevisiae deletion strains, locus YJL115W, strain asf1, stronger effect = lower value 1 | S. cerevisiae deletion strains, locus YJL129C, strain trk1, stronger effect = lower value 1.02 | S. cerevisiae deletion strains, locus YJL134W, strain LCB3, stronger effect = lower value 0.97 | S. cerevisiae deletion strains, locus YJL154C, strain vps35, stronger effect = lower value 1 | S. cerevisiae deletion strains, locus YJL164C, strain tpk1, stronger effect = lower value 1 | S. cerevisiae deletion strains, locus YJL166W, strain qcr8, stronger effect = lower value 1 | S. cerevisiae deletion strains, locus YJL168C, strain set2, stronger effect = lower value 0.995 | S. cerevisiae deletion strains, locus YJL187C, strain SWE1 (second series), stronger effect = lower value 1.03 | S. cerevisiae deletion strains, locus YJR066W, strain TOR1, stronger effect = lower value 0.96 | S. cerevisiae deletion strains, locus YKL009W, strain mrt4, stronger effect = lower value 0.986 | S. cerevisiae deletion strains, locus YKL068W, stronger effect = lower value 0.992 | S. cerevisiae deletion strains, locus YKL085W, strain MDH1 (second series), stronger effect = lower value 0.996 | S. cerevisiae deletion strains, locus YKL085W, strain MDH1, stronger effect = lower value 0.996 | S. cerevisiae deletion strains, locus YKL160W, strain elf1, stronger effect = lower value 1.01 | S. cerevisiae deletion strains, locus YKR001C, strain vps1, stronger effect = lower value 0.985 | S. cerevisiae deletion strains, locus YKR026C, strain gcn3, stronger effect = lower value 1.01 | S. cerevisiae deletion strains, locus YKR091W, strain srl3, stronger effect = lower value 1 | S. cerevisiae deletion strains, locus YLL001W, strain dnm1, stronger effect = lower value 1.01 | S. cerevisiae deletion strains, locus YLL026W, stronger effect = lower value 1.02 | S. cerevisiae deletion strains, locus YLL041C, strain sdh2, stronger effect = lower value 1.02 | S. cerevisiae deletion strains, locus YLR027C, strain aat2, stronger effect = lower value 1.01 | S. cerevisiae deletion strains, locus YLR039C, strain RIC1, stronger effect = lower value 0.971 | S. cerevisiae deletion strains, locus YLR058C, strain SHM2, stronger effect = lower value 0.981 | S. cerevisiae deletion strains, locus YLR102C, strain apc9, stronger effect = lower value 0.974 | S. cerevisiae deletion strains, locus YLR113W, strain HOG1, stronger effect = lower value 0.962 | S. cerevisiae deletion strains, locus YLR221C, strain rsa3, stronger effect = lower value 1 | S. cerevisiae deletion strains, locus YLR258W, strain gsy2, stronger effect = lower value 1 | S. cerevisiae deletion strains, locus YLR262C, strain YPT6 (second series), stronger effect = lower value 1.01 | S. cerevisiae deletion strains, locus YLR268W, strain sec22, stronger effect = lower value 0.964 | S. cerevisiae deletion strains, locus YLR320W, strain mms22, stronger effect = lower value 1.01 | S. cerevisiae deletion strains, locus YLR342W, strain FKS1 (second series), stronger effect = lower value 1 | S. cerevisiae deletion strains, locus YLR342W, strain FKS1, stronger effect = lower value 0.999 | S. cerevisiae deletion strains, locus YLR357W, strain rsc2, stronger effect = lower value 1.03 | S. cerevisiae deletion strains, locus YLR370C, strain arc18, stronger effect = lower value 1.02 | S. cerevisiae deletion strains, locus YLR371W, strain rom2, stronger effect = lower value 0.967 | S. cerevisiae deletion strains, locus YLR384C, strain iki3, stronger effect = lower value 1.02 | S. cerevisiae deletion strains, locus YLR418C, strain cdc73, stronger effect = lower value 1.04 | S. cerevisiae deletion strains, locus YML016C, strain PPZ1, stronger effect = lower value 0.973 | S. cerevisiae deletion strains, locus YML032C, strain rad52, stronger effect = lower value 0.966 | S. cerevisiae deletion strains, locus YML120C, strain ndi1, stronger effect = lower value 0.993 | S. cerevisiae deletion strains, locus YML124C, strain tub3, stronger effect = lower value 0.989 | S. cerevisiae deletion strains, locus YMR058W, strain fet3, stronger effect = lower value 1 | S. cerevisiae deletion strains, locus YMR078C, strain ctf18, stronger effect = lower value 0.983 | S. cerevisiae deletion strains, locus YMR125W, strain sto1, stronger effect = lower value 0.999 | S. cerevisiae deletion strains, locus YMR129W, stronger effect = lower value 1 | S. cerevisiae deletion strains, locus YMR205C, strain PFK2, stronger effect = lower value 1 | S. cerevisiae deletion strains, locus YMR223W, strain ubp8, stronger effect = lower value 1.01 | S. cerevisiae deletion strains, locus YMR231W, strain pep5, stronger effect = lower value 1.01 | S. cerevisiae deletion strains, locus YMR307W, strain GAS1, stronger effect = lower value 0.896 | S. cerevisiae deletion strains, locus YNL067W, strain RPL9B, stronger effect = lower value 1.04 | S. cerevisiae deletion strains, locus YNL071W, strain lat1, stronger effect = lower value 1.01 | S. cerevisiae deletion strains, locus YNL153C, strain GIM3, stronger effect = lower value 1.02 | S. cerevisiae deletion strains, locus YNL183C, strain NPR1, stronger effect = lower value 0.993 | S. cerevisiae deletion strains, locus YNL209W, strain ssb2, stronger effect = lower value 0.991 | S. cerevisiae deletion strains, locus YNL233W, strain BNI4, stronger effect = lower value 1.02 | S. cerevisiae deletion strains, locus YNL248C, strain rpa49, stronger effect = lower value 1.02 | S. cerevisiae deletion strains, locus YNL250W, strain rad50, stronger effect = lower value 0.994 | S. cerevisiae deletion strains, locus YNL271C, strain bni1, stronger effect = lower value 0.988 | S. cerevisiae deletion strains, locus YNL298W, strain CLA4, stronger effect = lower value 0.963 | S. cerevisiae deletion strains, locus YNL307C, strain MCK1, stronger effect = lower value 0.991 | S. cerevisiae deletion strains, locus YNL322C, strain KRE1 (second series), stronger effect = lower value 1 | S. cerevisiae deletion strains, locus YNR049C, strain mso1, stronger effect = lower value 1.02 | S. cerevisiae deletion strains, locus YNR052C, strain pop2, stronger effect = lower value 1.02 | S. cerevisiae deletion strains, locus YOL006C, strain TOP1, stronger effect = lower value 0.97 | S. cerevisiae deletion strains, locus YOL012C, strain htz1 0.746 | S. cerevisiae deletion strains, locus YOL147C, strain pex11, stronger effect = lower value 0.982 | S. cerevisiae deletion strains, locus YOR001W, strain rrp6, stronger effect = lower value 1.01 | S. cerevisiae deletion strains, locus YOR061W, strain CKA2, stronger effect = lower value 0.948 | S. cerevisiae deletion strains, locus YOR069W, strain VPS5, stronger effect = lower value 0.992 | S. cerevisiae deletion strains, locus YOR070C, strain gyp1, stronger effect = lower value 1.02 | S. cerevisiae deletion strains, locus YOR080W, strain dia2, stronger effect = lower value 0.995 | S. cerevisiae deletion strains, locus YOR083W, strain WHI5, stronger effect = lower value 1 | S. cerevisiae deletion strains, locus YOR106W, strain vam3, stronger effect = lower value 1.01 | S. cerevisiae deletion strains, locus YOR136W, strain idh2, stronger effect = lower value 0.986 | S. cerevisiae deletion strains, locus YOR144C, strain elg1, stronger effect = lower value 0.979 | S. cerevisiae deletion strains, locus YOR184W, strain ser1, stronger effect = lower value 0.935 | S. cerevisiae deletion strains, locus YOR231W, strain MKK1, stronger effect = lower value 1.03 | S. cerevisiae deletion strains, locus YOR265W, strain rbl2, stronger effect = lower value 1.03 | S. cerevisiae deletion strains, locus YOR270C, strain vph1, stronger effect = lower value 1.07 | S. cerevisiae deletion strains, locus YOR290C, strain snf2, stronger effect = lower value 0.996 | S. cerevisiae deletion strains, locus YOR316C, strain cot1, stronger effect = lower value 0.981 | S. cerevisiae deletion strains, locus YPL051W, strain arl3, stronger effect = lower value 1.01 | S. cerevisiae deletion strains, locus YPL078C, strain atp4, stronger effect = lower value 1 | S. cerevisiae deletion strains, locus YPL106C, strain sse1, stronger effect = lower value 0.986 | S. cerevisiae deletion strains, locus YPL240C, strain hsp82, stronger effect = lower value 1 | S. cerevisiae deletion strains, locus YPL241C, strain CIN2, stronger effect = lower value 0.981 | S. cerevisiae deletion strains, locus YPL256C, strain CLN2, stronger effect = lower value 1 | S. cerevisiae deletion strains, locus YPR119W, strain clb2, stronger effect = lower value 0.988 | S. cerevisiae deletion strains, locus YPR141C, strain kar3, stronger effect = lower value 0.992 | S. cerevisiae deletion strains, locus YPR163C, strain tif3, stronger effect = lower value 0.971 | S. cerevisiae deletion strains, locus YPR167C, strain met16, stronger effect = lower value 0.997 | S. cerevisiae deletion strains, strain wtn01, stronger effect = lower value 0.961 | S. cerevisiae strains, strain wild type, stronger effect = lower value 0.97
